Source: PubChem BioAssay (National Center for Advancing Translational Sciences (NCATS))
Hits are enriched below; roughly 7.5% of the tested compounds scored in any of these assays.
Giardia FBPA inh-1 – qHTS Assay for Inhibitors of Fructose-1,6-bisphosphate Aldolase from Giardia Lamblia; A8B2U2; purified Giardia FBPA; Potency, µM (top dose mostly 59.6 µM), for inactives: at the top dose activity, negative = inhibition, usual class: inhibitors; 0.71% of 290,000 active; further: potency means the concentration at half of the fitted maximal effect; nearly all actives have a fitted effect of over 55% in size
Target sequence (A8B2U2 whole entry, looked up): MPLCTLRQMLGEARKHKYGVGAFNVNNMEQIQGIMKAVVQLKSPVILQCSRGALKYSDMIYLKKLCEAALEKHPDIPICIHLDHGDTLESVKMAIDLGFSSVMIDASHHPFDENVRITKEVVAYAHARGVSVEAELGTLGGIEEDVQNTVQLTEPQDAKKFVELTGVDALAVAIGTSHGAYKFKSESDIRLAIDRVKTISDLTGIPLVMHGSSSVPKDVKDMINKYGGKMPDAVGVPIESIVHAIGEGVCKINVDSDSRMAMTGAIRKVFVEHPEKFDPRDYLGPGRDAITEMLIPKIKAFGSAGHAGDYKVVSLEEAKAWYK
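Giardia FBPA (40 nM reagent) was preincubated 10 min at RT with compound (up to 57.5 uM final), then substrate plus GAPDH/TPI/NAD/arsenate coupling system with diaphorase/resazurin was added; resorufin fluorescence (525/598 nm) was read after 20 min.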
HCMV inh – qHTS Assay for inhibitors of the human cytomegalovirus (HCMV); HFF cells, HCMV-luciferase reporter, 72 h; hits give low values; activity change, negative = inhibition, % at 57.5 µM; 4.5% of 410,000 active; in the data active means activity change below about -60%; inconclusive means no clear call, values can overlap the other calls; inactive means above about -39%
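Two compound doses tested in HFFs infected with HCMV-luciferase, MOI 1 PFU/cell, 72 h at 37C. Lysate luminescence read with OneGlo; data normalized against buffer-only and 10uM Salinomycin inhibitor controls.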
HCV inh – qHTS Assay for Inhibitors of Hepatitis C Virus (HCV) | Huh7.5.1 HCVcc-Cre infection, luciferase reporter, 44 h | Potency, µM (highest dose often 41.8 µM), for the others: at the highest dose activity change, negative = inhibition, actives largely listed as inhibitors | 3.4% of 340,000 active; further: potency means the concentration at half of the fitted maximal effect
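HCVcc-Cre virus at an moi near 0.5 was added right after compound to cells cultured 4 h from seeding (1,000 cells/well). Luciferase activity was determined 44 h later, 15 min after substrate addition at RT.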
VACV mCherry inh – qHTS for Stage-Specific Inhibitors of Vaccinia Orthopoxvirus: mCherry Reporter Primary qHTS. 0.63% of 310,000 active. Vaccinia virus mCherry reporter infection, fluorescence. AID 720579, 2013. Potency, µM (titrated, usually from 36.5 µM), for inactives: at the highest dose activity change, negative = inhibition, actives largely listed as inhibitors; calls by dose curve; tested in A549 cells; further: potency means the concentration at half of the fitted maximal effect; nearly all actives have a fitted effect of over 35% in size
VACV Venus inh – qHTS for Stage-Specific Inhibitors of Vaccinia Orthopoxvirus: Venus Reporter Primary qHTS; Vaccinia virus Venus reporter expression, fluorescence; Potency, µM (top dose mostly 36.5 µM), inactives show at the highest dose activity change, negative = inhibition, hits mostly inhibitors; AID 720580, 2013; 0.46% of 330,000 active; calls by dose curve; tested in A549 cells; further: potency means the concentration at half of the fitted maximal effect; nearly all actives have a fitted effect of over 30% in size
FMDV inh – High Throughput Screening for Foot and Mouth Disease Virus Antivirals | FMDV antiviral cell-based qHTS | Potency, µM (series often up to 57.9 µM), for inactives: at the top dose activity change, negative = inhibition, most hits filed as inhibitors | 1.2% of 410,000 active; calls by dose curve; tested in HEK293T cells; further: read-out not given here; potency means the concentration at half of the fitted maximal effect; nearly all actives have a fitted effect of over 45% in size
Giardia growth – qHTS Assay for Inhibitors of Fructose-1,6-bisphosphate Aldolase from Giardia Lamblia: Giardia lamblia growth inhibition; shares compounds with Giardia FBPA inh-1; Giardia lamblia trophozoite growth inhibition; Potency, µM (doses to about 57.5 µM), without a hit: top-dose activity change, negative = inhibition, usual class: inhibitors; 5% of 1,500 active;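 further: potency means the concentration at half of the fitted maximal effect; trophozoites exposed to compound for 48 h at 37 °C; nearly all actives have a fitted effect of over 70% in size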
Mammal cell tox – qHTS Assay for Inhibitors of Fructose-1,6-bisphosphate Aldolase from Giardia Lamblia: Mammalian cellular toxicity; shares compounds with Giardia FBPA inh-1; mammalian cell viability counter-screen, qHTS; Potency, µM (highest dose often 57.5 µM), inactives show at the top dose viability change, negative = toxicity, hits mostly inhibitors; 4% of 1,500 active; AID 2786, 2010;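 further: Chinese hamster ovary cells used as mammalian cytotoxicity surrogate; viability measured as cellular ATP by luminescence; potency means the concentration at half of the fitted maximal effect; compound exposure lasted 48 h before reading; nearly all actives have a fitted effect of over 60% in size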
Giardia FBPA inh-2 – qHTS Assay for Inhibitors of Fructose-1,6-bisphosphate Aldolase from Giardia Lamblia: Primary screen confirmation. shares compounds with Giardia FBPA inh-1. purified Giardia aldolase enzyme activity, qHTS. Potency, µM (top dose mostly 57.5 µM), inactives show top-dose activity change, negative = inhibition, actives largely listed as inhibitors. 5% of 1,500 active; further: potency means the concentration at half of the fitted maximal effect; nearly all actives have a fitted effect of over 45% in size
Rabbit FBPA inh – qHTS Assay for Inhibitors of Fructose-1,6-bisphosphate Aldolase from Giardia Lamblia: Rabbit FBPA Selectivity; shares compounds with Giardia FBPA inh-1; 4% of 1,500 active; Potency, µM (top dose mostly 57.5 µM), for the others: at the highest dose activity, negative = inhibition, usual class: inhibitors; Rabbit muscle FBPA enzyme inhibition, selectivity counter-screen; further: potency means the concentration at half of the fitted maximal effect; nearly all actives have a fitted effect of over 60% in size
Target sequence (P00883 whole entry, looked up): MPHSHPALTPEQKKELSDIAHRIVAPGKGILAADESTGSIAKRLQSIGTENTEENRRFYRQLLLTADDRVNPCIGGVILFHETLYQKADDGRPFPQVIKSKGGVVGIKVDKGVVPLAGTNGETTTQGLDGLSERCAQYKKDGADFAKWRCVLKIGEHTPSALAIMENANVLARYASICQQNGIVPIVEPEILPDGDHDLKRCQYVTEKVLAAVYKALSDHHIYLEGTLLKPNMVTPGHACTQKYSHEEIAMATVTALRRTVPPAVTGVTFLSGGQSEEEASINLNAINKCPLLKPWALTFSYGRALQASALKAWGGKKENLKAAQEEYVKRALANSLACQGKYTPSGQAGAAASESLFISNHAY
GAPDH counter – qHTS Assay for Inhibitors of Fructose-1,6-bisphosphate Aldolase from Giardia Lamblia: Coupling assay counterscreen confirmation. 6% of 1,500 active. GAPDH coupling enzyme counterscreen, biochemical, qHTS. shares compounds with Giardia FBPA inh-1. Potency, µM (series often up to 57.5 µM), for inactives: at the top dose activity change, negative = inhibition, most hits filed as inhibitors. AID 2795, 2010; further: potency means the concentration at half of the fitted maximal effect; nearly all actives have a fitted effect of over 55% in size
The depositor's hits bear a star; i = inactive; ? = inconclusive; · = no result shown; [ ] = remark or other dose. Unless noted, the call rests on the fitted dose curve; in most records, active means well fitted curve in the direction sought with a large enough effect; inconclusive means small, poorly fitted or top-dose-only effect, or another doubt; inactive means no such curve, though single readings can be large; an effect the other way counts as inactive or inconclusive. On the % scale 0 is the no-effect control and ±100 the full control effect.

SMILES | Giardia FBPA inh-1 | HCMV inh | HCV inh | VACV mCherry inh | VACV Venus inh | FMDV inh | Giardia growth | Mammal cell tox | Giardia FBPA inh-2 | Rabbit FBPA inh | GAPDH counter
NC(c1ccccc1)c1cccnc1 (centres undefined) | 10µM* | 7 | -8% | i | -1% | -8% | 1% | 20% | 11% | 4% | 12%
CCOc1cc(C(=O)NC(=S)Nn2cnnc2)cc(OCC)c1OCC | 16µM* | -26 | 16% | -13% | -1% | 6% | ? | 3% | 2% | 14% | -8%
Cc1onc(-c2c(Cl)cccc2Cl)c1C(=O)NC(=S)N1CCOCC1 | 4µM* | -14 | 13% | · | · | -15% | -4%[38.3 µM] | ? | -6% | 5% | 3%
Cc1ccc(S(=O)(=O)N2CCCCC2)cc1NC(=O)C1COc2ccccc2O1 (centres undefined) | · | 11 | · | -20% | -23% | ? | · | · | · | · | ·
N#Cc1c(-c2ccc(F)cc2)cc(-c2ccccc2)nc1SCC(=O)NCC(=O)O | 7.1µM* | 1 | 3% | · | · | -13% | 21%[38.3 µM] | 15% | -2% | 6% | 15%
Cc1nnc(SCC2=C(C(=O)O)N3C(=O)C(NC(=O)Cn4ncc(Cl)c4C)C3SC2)s1 (centres undefined) | 20µM* | -4 | 14% | i | -8% | 5% | -21% | -4% | -8% | -5% | 0%
CN1OC[C@@H]2CN(C(=O)CCc3ccccc3)[C@H](c3ccc(N4CCCCC4)cc3)C[C@@H]21 | · | 21 | · | 13% | -6% | 6% | · | · | · | · | ·
Cc1cccc(/C=N/NC(=O)Cn2nnnc2N)n1 | 18µM* | 19 | 9% | -9% | -9% | -11% | 11% | -3% | 3% | 8% | 10%
C=CCC[C@@H](Cc1ccc(F)cc1)C(=O)OC[C@@H](NC(=O)[C@@H](CC=C)CC(=O)N[C@@H](CO)Cc1ccccc1)C(C)(C)C | · | -16 | 5% | i | ? | ? | · | · | · | · | ·
COCCNC(=S)Nc1ccc(Cl)c(Cl)c1 | 3% | ? | 3% | -2% | -1% | 44% | · | · | · | · | ·
CCOC(=O)N1CCC(NC(=S)Nc2ccc3nc(N4CCN(CC)CC4)cc(C)c3c2)CC1 | 2% | -9 | -23% | ? | ? | -9% | · | · | · | · | ·
CC1(C(=O)NS(=O)(=O)c2ccc(Cl)cc2)CCN1C(=O)CCC1CCCC1 (centres undefined) | · | 25 | · | 12% | 7% | -9% | · | · | · | · | ·
CCOC(=O)Cc1csc(NC(=O)c2ccc(C)cc2)n1 | -10% | -25 | 22% | -21% | -13% | -11% | · | · | · | · | ·
CC(C)(C)OC(=O)N1CCC(C(=O)Nc2ccc(C(=O)NCc3ccccc3)cc2)CC1 | · | -5 | ? | -23% | ? | -18% | · | · | · | · | ·
CC(=O)N1CC(C)Sc2ccc(S(=O)(=O)NCc3ccc(F)cc3)cc21 (centres undefined) | · | ? | ? | · | · | 13% | · | · | · | · | ·
CCN(Cc1ccccc1)C(=O)CSc1ncn[nH]1 | -20% | -13 | 4% | i | 2% | 12% | · | · | · | · | ·
O=C(Nc1ccnn1C1CCN(C(=O)c2cccnc2)CC1)c1cccc(F)c1 | · | 8 | · | i | -12% | -2% | · | · | · | · | ·
CSc1ncccc1C(=O)NCC1Cc2cc(-c3cnccn3)cc(Cl)c2O1 (centres undefined) | · | · | · | i | -12% | 12% | · | · | · | · | ·
CCOc1cc(/C=N/Nc2nnc(C)n2N)ccc1OC(C)=O | 16µM* | -28 | -4% | 28µM* | ? | 14% | 2%[38.3 µM] | -17% | 5.8µM* | 5.8µM* | 6.5µM*
Cn1c(=O)c2c(nc(NNC(=O)C(F)(F)F)n2C)n(C)c1=O | 18µM* | ? | -1% | -10% | 1% | 9% | -6%[10.4 µM] | 0% | 1% | -2% | 13%
Cc1ccc2c(c1)c1c(c(=O)n(Cc3ccccc3)c(=O)n1CC(=O)Nc1ccccc1F)n2C | · | 25 | · | 10% | 12% | 0% | · | · | · | · | ·
Cc1ccc(C(=O)Nc2ccccc2)cc1S(=O)(=O)Nc1ccc(Br)cc1 | · | -23 | · | -9% | -23% | 28% | · | · | · | · | ·
Cc1cccc(N(CC(=O)NCCSc2nc3ccccc3s2)S(=O)(=O)c2ccccc2)c1 | 7% | · | 2% | · | · | · | · | · | · | · | ·
CC(OC(=O)c1nc(Cl)ccc1Cl)C(=O)NCc1ccccc1 (centres undefined) | · | 19 | · | i | 0% | -20% | · | · | · | · | ·
COC(=O)[C@]12CCCCC=C1N(Cc1ccco1)C(=O)[C@H](CC(=O)N1CCOCC1)C2 | · | 1 | · | 16% | 10% | -18% | · | · | · | · | ·
Nn1c(Cc2ccccc2F)n[nH]c1=S | 14µM* | 61 | 8% | -13% | -4% | 7% | -19% | -3% | -4% | 9% | 0%
COc1ccc(CN2CCN(Cc3ccco3)CC2)c(OC)c1 | 13µM* | 29 | 13% | -12% | 0% | -2% | ? | -2% | -1% | 4% | 5%
